Screens from PubChem BioAssay.
KCNQ2 inh: inhibitors of rat KCNQ2 potassium channel; B-score at 10 µM; 1.1% of 310,000 active; O88943; CHO-K1 KCNQ2, FluxOR thallium flux, 20 min; stronger effect = lower value;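 active = fluorescence ratio B-score at most minus 3 library SDs, with starting brightness B-score within 2 library SDs, cut at about -5.5 in these data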
Target sequence (O88943 whole entry, looked up): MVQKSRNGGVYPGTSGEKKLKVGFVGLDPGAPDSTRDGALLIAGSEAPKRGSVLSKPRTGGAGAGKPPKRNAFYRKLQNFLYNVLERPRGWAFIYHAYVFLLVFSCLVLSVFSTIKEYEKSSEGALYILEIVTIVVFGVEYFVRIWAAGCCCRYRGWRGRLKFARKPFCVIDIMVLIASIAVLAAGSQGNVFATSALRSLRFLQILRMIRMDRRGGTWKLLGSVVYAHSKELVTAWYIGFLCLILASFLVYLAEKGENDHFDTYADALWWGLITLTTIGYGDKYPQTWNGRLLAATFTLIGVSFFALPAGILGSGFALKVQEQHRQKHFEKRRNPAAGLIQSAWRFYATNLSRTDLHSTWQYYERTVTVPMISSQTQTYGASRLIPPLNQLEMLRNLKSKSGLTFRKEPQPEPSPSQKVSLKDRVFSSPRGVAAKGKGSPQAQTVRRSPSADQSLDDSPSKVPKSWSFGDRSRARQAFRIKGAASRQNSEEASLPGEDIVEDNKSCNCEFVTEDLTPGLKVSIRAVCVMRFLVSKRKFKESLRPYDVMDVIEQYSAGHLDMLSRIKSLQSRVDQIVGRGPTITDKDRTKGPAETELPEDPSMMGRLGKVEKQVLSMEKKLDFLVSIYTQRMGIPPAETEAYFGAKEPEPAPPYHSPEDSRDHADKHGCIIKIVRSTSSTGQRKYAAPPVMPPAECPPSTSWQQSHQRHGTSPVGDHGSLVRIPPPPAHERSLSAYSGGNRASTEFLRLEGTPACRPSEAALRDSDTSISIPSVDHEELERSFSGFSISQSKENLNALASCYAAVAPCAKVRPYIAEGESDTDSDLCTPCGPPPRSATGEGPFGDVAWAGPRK
KCNQ2 pot: enhances the rat KCNQ2 potassium channel | CHO-K1 KCNQ2, FluxOR thallium flux fluorescence; stronger effect = higher value | O88943 | 0.54% of 310,000 active | AID 2239 | B-score at 10 µM;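 active = fluorescence ratio B-score at least 3 SD of library B-scores, with initial fluorescence B-score within 3 of them, cut at about 5.3 in these data; same plate scores as AID 2156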;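 also: B-score of peak minus minimum over baseline fluorescence ratio after K+ and Tl+ stimulus; positive B-score means potentiation of KCNQ2 with more thallium influx and brighter signal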
The depositor's hits bear a star; i = inactive; · = no result given; ! = not confirmed by another sample. Sampled rows, rich in hits. Any-hit rate of the full collection: about 1.6%.

SMILES | KCNQ2 inh | KCNQ2 pot
CCN(CC)CCn1c2c(c(SCC(=O)Nc3ccccc3Cl)nc1=O)CCC2 | i | 0.11
Cc1ccc(C(=O)Nc2ccc(N3CCOCC3)cc2N2CCOCC2)cc1 | i | ·
CC1CN(C(=O)c2ccc(NS(=O)(=O)c3ccc(C(C)(C)C)cc3)cc2)CC(C)O1 (stereo unspecified) | i | 0.41
CCN(C(=O)/C=C/c1ccccc1)C1CCCCC1 | -5.8* | -5.8
Cc1ccc(C(=O)N2c3ccccc3N(Cc3ccccc3)C(=O)C2(C)C)cc1 | -5.57* | -5.57
O=[N+]([O-])c1ccccc1N(CC1CO1)S(=O)(=O)c1ccccc1 (stereo unspecified) | i | ·
COc1ccc(CNc2ncc(-c3ccccc3)n2C)c2ccccc12 | -5.67* | -5.67
CN(C)c1ccc(-c2sc(Nc3ccccc3)n[n+]2-c2ccc(F)cc2)cc1 | i | ·
CCCCN(C)Cc1c(C(=O)N2CCc3ccccc3C2)nc2ccc(Cl)cn12 | -5.64* | -5.64
Cc1ccccc1OCc1nc2ccccc2c(=O)n1/N=C/c1cccc([N+](=O)[O-])c1 | -6.19* | -6.19
Cc1cc(N2CCOCC2)ccc1/C=C\[N+](=O)[O-] | -7.06* | -7.06
Cc1nc(Cl)c(C#N)cc1-c1ccccc1 | i | 1.36
OC(c1cc(-c2ccc(Cl)cc2)nc2ccccc12)C1CCCCN1 (stereo unspecified) | -7.32* | -7.32
O=C(c1cccc(Br)c1)N1CCN(S(=O)(=O)N2CCCCC2)CC1 | i | 0.53
Cc1ccc(OCC(=O)NCCNC(=O)c2ccccn2)cc1 | i | ·
COc1ccc(S(=O)(=O)N(CC(=O)N2CCCCCC2)c2ccccc2OC)cc1 | i | 1.07
c1ccc(-n2cnnc2SCc2cn3ccsc3n2)cc1 | i | ·
CCN(CC)C(=O)C(Sc1ccccc1)c1ccccc1 (stereo unspecified) | i | 0.75
CCCCNC(=S)Nc1ccc(Oc2ccccc2)cc1 | i | ·
COc1ccc(-n2cccc2/C=C/[N+](=O)[O-])cc1 | -6.46* | -6.46
COc1ccc(-c2nc3cccc(C)n3c2NCc2ccco2)cc1OC | -6.01* | -6.01
O=C(O)c1cc(Cl)c(Cl)cc1C(=O)NCc1ccco1 | i | ·
O=[N+]([O-])c1c(Nc2ccccn2)cc(Cl)c2nonc12 | -11.2* | -11.2
CCN1CCN(CCCNC(=O)c2ccc(CS(=O)c3ccc(Br)cc3)o2)CC1 (stereo unspecified) | i | ·
Nc1ncnc2c1nc(Br)n2[C@@H]1O[C@@H]2COP(=O)(O)O[C@H]2[C@H]1O | i | ·
SMILES | KCNQ2 inh | KCNQ2 pot
NNC(=O)c1ccc(CSc2nc3ccccc3[nH]2)cc1 | i | 1.34
COc1ccc(C(CNC(=O)c2oc3cc(C)c(C)cc3c2C)N2CCCCC2)cc1 (stereo unspecified) | i | ·
c1ccc(Nc2c3c(nc4ccccc24)CCC3)cc1 | i | 1.14
CCCc1nc(SCC(=O)N2CCC(Cc3ccccc3)CC2)c2c(=O)n(C)c(=O)n(C)c2n1 | i | 22.9*
O=[N+]([O-])c1cc(-c2ncccn2)c([N+](=O)[O-])s1 | -9.58* | -9.58
COc1cc(OC)cc(C(=O)NCCCCc2ccccc2)c1 | -8.22* | -8.22
Cc1cc(C)c(NC(N)=S)c(C)c1 | i | ·
CN(CCCNC(=O)c1ccccc1F)CCCNC(=O)c1ccccc1F | i | ·
O=C(O)C(Cc1ccccc1)N1C(=O)c2ccccc2C1=O (stereo unspecified) | i | 1.32
CCOC(=O)C[C@H]1c2ccc(C(F)(F)F)cc2S(=O)(=O)N1c1cccc(OC)c1 | i | 0.37
CCOC(=O)N1CCC(NC(=O)CS(=O)Cc2nc(-c3ccc(Cl)cc3)oc2C)CC1 (stereo unspecified) | i | 1.66
CCC1(C)CC(c2nc(-c3ccc(OC)cc3)cs2)CCS1 (stereo unspecified) | i | ·
CC(C)[C@H](NC(=O)N1CCn2c1nc1ccccc12)C(=O)NC1CCCCC1 | i | ·
COc1ccc(C2=NN(CN3C(=O)C(=O)c4ccccc43)C(c3cccc([N+](=O)[O-])c3)C2)cc1 (stereo unspecified) | i | 0.59
COc1ccc(-c2nn(-c3ccccc3)cc2/C=C/C(=O)N2CCN(c3ccccn3)CC2)cc1 | i | ·
C[C@@H](CN1C2=NC[C@H](Cc3ccccc3)N2C[C@H]1Cc1ccc(O)cc1)NC(=O)CCC1CCCCC1 | i | ·
CCNc1nc(NC(C)C)nc(SCCOc2ccc(C)cc2)n1 | -5.56* | -5.56
C/C(=N/NC(=O)c1cc(-c2ccccc2)nc2c(Cl)cccc12)c1cccnc1 | i | ·
CCC(Sc1nc(C)cc(C)n1)C(=O)O (stereo unspecified) | i | 6.18*
Cc1cc(C(=O)Nc2ccccc2C)c2ccccc2n1 | i | ·
O=C(Nc1cccc(Cl)c1N1CCCC1)c1cc2ccccc2o1 | -6.23* | -6.23
Cc1onc(-c2ccccc2)c1C(=O)N/N=C/c1cn(C)c2ccccc12 | -6.39* | -6.39
COc1ccc(N2CCN(C(=O)c3oc4ccccc4c3NC(=O)Cc3cccc(OC)c3)CC2)cc1 | -5.78* | -5.78
O=[N+]([O-])c1ccc(C2(O)CN(c3ccccc3)C3=[N+]2CCS3)cc1 (stereo unspecified) | -6.52* | -6.52
CN(C(=O)COC(=O)CCc1c[nH]c2ccccc12)C(c1ccccc1)c1ccccc1 | -5.93* | -5.93
SMILES | KCNQ2 inh | KCNQ2 pot
O=C1CCC(/C=C/c2ccccc2)=NN1Cc1ccc(F)cc1 | i | ·
Cc1nc2cc(NCc3ccccc3O)ccc2n1Cc1ccccc1 | i | ·
CCCC(C)NC(=O)CSc1nc2ccc(C)cc2[nH]1 (stereo unspecified) | i | ·
CCOC(=O)C1=C(c2ccccc2)NC(SCC(=O)Nc2cccc(C)c2)=C(C#N)C1c1ccco1 (stereo unspecified) | i | 0.16
CCN(CC)S(=O)(=O)c1cccc(-c2nnc(SC(C)C#N)n2Cc2ccccc2)c1 (stereo unspecified) | i | ·
COc1ccc(C(=O)NCCC(=O)N2CCC3(CC2)NCCc2[nH]cnc23)cc1 | i | 0.52
Cc1cccc(OCC(=O)Nc2cccc(-c3nnc(-c4ccccc4)o3)c2)c1C | i | 0.59
CC1=NN(C(=O)c2ccc(Br)cc2)C(O)(C(F)(F)OC(F)(F)F)C1 (stereo unspecified) | i | 5.7*
CC(C)c1ccc(C(C(=O)NC2CCCC2)N(C(=O)c2csnn2)C2CC2)cc1 (stereo unspecified) | i | ·
Cc1c(O)cccc1C(=O)N[C@@H](CSc1ccccc1)[C@H](O)CN1C[C@H]2CCCC[C@H]2C[C@H]1C(=O)NC(C)(C)C | -5.73*! | -5.73
O=C(CCc1nc2ccccc2[nH]1)Nc1ccccc1F | i | 6.57*
O=C(CN(C1CCCCC1)C1CCCCC1)N1CCc2ccccc2C1 | -8.03* | -8.03
Cc1ccccc1NC(=O)COc1coc(CN2CCN(c3ccccc3)CC2)cc1=O | i | 0.01
CN1CCN(c2ccc(Cl)cc2NC(=O)c2cccc(S(=O)(=O)N(C)C)c2)CC1 | i | ·
O=C(O)CC1(c2ccc(F)cc2)C2CC3CC(C2)CC1C3 (stereo unspecified) | i | 0.09
CCc1ccc2oc(C(=O)NCC(c3ccc(OC)cc3)N3CCCCC3)c(C)c2c1 (stereo unspecified) | -7.06* | -7.06
Cc1ccc(-c2cc(C(F)F)n3ncc(C(=O)N4CCc5ccccc5C4)c3n2)cc1 | i | ·
Nc1cc(C(F)(F)F)ccc1NCCc1ccccn1 | i | ·
Cc1ccc(S(=O)(=O)/N=C/c2cc(Br)ccc2O)cc1 | i | 4.31
CCOc1ccc(S(=O)(=O)Nc2cccc(C(=O)NCC(c3ccc(OC)cc3)N3CCOCC3)c2)cc1 (stereo unspecified) | i | 0.21
COc1ccc2[nH]c(=O)c(CN(C(=O)c3ccco3)C3CCCCC3)cc2c1 | i | 1.03
